Experimental data taken from ChEMBL document CHEMBL4513216, “Probing the Open Global Health Chemical Diversity Library for Multistage-Active Starting Points for Next-Generation Antimalarials” (ACS Infect Dis, 2020).
In all, about 69,000 compounds went through this assay and about 8,600 (12%) showed an effect of 50% or more. The full list was thinned out, with strong results kept by preference.

These compounds were tested on Plasmodium berghei (assay: Screen against P. berghei liver stage (PbLuc), transformed with Luciferase, at 10uM). Conditions: tested at 10 uM.
Format: functional, HepG2

SMILES | INHIBITION
NC(=O)c1ccc(N2CCCCC2)c(NC(=O)c2ccc(F)cc2Cl)c1 | 73.2%
Cn1ncc2c(N[C@@H]3CS(=O)(=O)C[C@H]3O)nc(C(C)(C)C)nc21 | 54.4%
CCCc1ccc(C(=O)N2Cc3c(Cn4ccnc4)nn(C)c3C2)cc1 | 78.8%
c1ccc(O[C@H]2COCCN(Cc3c[nH]c4ccccc34)C2)cc1 | -41.9%
COc1ccc(-c2nnc(SC(C)C(=O)NC3CC3)[nH]2)c(OC)c1 (configuration not stated) | 37.1%
CC/N=c1\nc(NCC)nc2n1C(O)(Nc1cc(C)ccc1C)CS2 (configuration not stated) | -21.3%
CCN(CC)c1ncc(S(=O)(=O)c2cccc(C)c2)c(N)n1 | 17.7%
O=C1N(CC2CC2)CCC12CCN(CC1CC1)CC2 | 21.7%
CC(=O)NCC(=O)N1CCC2(CC1)NC(=O)CC2c1cnn(C)c1 (configuration not stated) | 43.1%
CCC(C)(C)NC(=O)c1ncn2c1CN(C)S(=O)(=O)c1ccccc1-2 | 47.4%
CCc1noc(CN2CCN(Cc3cccs3)CC2)n1 | 3.73%
CC(C)C(=O)N1CCN(Cc2cnn(C)c2)CC2(CC(=O)N(C)C2)C1 (configuration not stated) | -10.3%
Cc1ncc(CNCC2CCC(C(N)=O)CC2)n1-c1ccccc1 (configuration not stated) | 30.8%
COc1ccc(C(C)N2CCC(C(=O)N(C)C)CC2)cc1Cl (configuration not stated) | 24.8%
Cc1nc(N2CCN(C(=O)CC3CCCC3)CC2)c2cnn(C)c2n1 | 0.0944%
c1cnc(-c2nc(CN3CCCC3Cn3cncn3)cs2)nc1 (configuration not stated) | 27.6%
CC(=O)NC1CCCN(C(=O)NCc2cccnc2)C1 (configuration not stated) | -51.5%
CC(C)N(C)Cc1cn2c(n1)CN(C(=O)Cc1ccsc1)CC2 | -9.86%
CN(C(=O)c1ccc2c(c1)nc(N1CC[C@H](O)C1)n2C)C1CCSCC1 | -1.04%

SMILES | INHIBITION
C=C(C)COc1ccccc1CNCCc1cc(O)nc(C)n1 | 7.65%
CC(=O)N1CCCC(c2ccc(C(N)=O)cn2)C1 (configuration not stated) | 40%
Cc1cccc2c1OCCCC2NCc1nnc2n1CCCCC2 (configuration not stated) | 86.8%
Cc1cnc(N2CCCC3(COCCN(c4ccc(C)nn4)C3)C2)nc1 (configuration not stated) | 52.6%
COc1cc(CNC(C)Cn2cccn2)cc(OC)c1 (configuration not stated) | 25.1%
Cc1nc(-c2ccoc2)n(CC(=O)NCC(C)C)c1C | -8.28%
CN(C)C(=O)N1CC[C@H]2[C@H]1CCN2c1nncs1 | 2.4%
COc1cccc(CNC(=O)CCC2=Nc3ccccc3S(=O)(=O)N2)c1 | 57%
O=C1CCCN1C1CCCN(CCn2cc(Cl)cn2)C1 (configuration not stated) | -63.5%
c1cc(-c2cnccn2)cc(-c2ccn(CCN3CCCCC3)n2)c1 | 5.38%
CCOc1ccccc1CC(=O)N1CCCC(c2ncc[nH]2)C1 (configuration not stated) | 19.7%
CCN1CCCc2cc(CN3CCc4nc(C)[nH]c(=O)c4C3)ccc21 | 15.1%
O=C(c1cccc(C2CCNC2)c1)N1CCC(c2ncc[nH]2)CC1 (configuration not stated) | -6.61%
CN(CCOc1cccc(CNC(=O)C2CC2)c1)C1CCOCC1 | 29.2%
O=C(c1cc[nH]n1)N1CCc2cc(Br)sc2C1 | 24.2%
Cc1ncc(CN(C)C(=O)Nc2ccc(CN3CCOC3=O)cc2)s1 | 22.5%
CN(C(=O)CNc1ccc(C#N)cc1)C1CCN(c2ccccn2)CC1 | 11.2%
CC(C)N1CC[C@@H]2OC[C@H](C(=O)Nc3cccnc3)C[C@@H]2C1 | -25.1%
COCC1CN(C(=O)[C@H]2CCCO2)Cc2nnn(CC3CC3)c21 (some centres not stated) | -4.99%

SMILES | INHIBITION
COCc1cc(NCCCSc2nnc(C)s2)ncn1 | 58.8%
N#Cc1cccnc1N[C@@H]1c2ccccc2C[C@@H]1O | 22.9%
Nc1nccc(C2CCCN(CC3CC3)C2)n1 (configuration not stated) | 23%
CNC1CCCN(Cc2noc(C3CC3)n2)C1 (configuration not stated) | -17.4%
O=C1NCC2(CCCN(Cc3ccc(F)cc3)C2)Oc2ccccc21 (configuration not stated) | 46%
Cc1nc(Nc2nccs2)cc(C2CCCN2C2CCOCC2)n1 (configuration not stated) | 52.3%
CC(=O)N1CCCN(C(=O)NC(C)Cn2ccnc2)CC1 (configuration not stated) | 24.2%
CN1[C@@H]2CC[C@H]1CN(c1cc(Sc3cccs3)nc(N)n1)CC2 | 49.2%
COCc1noc(-c2ccc(N3CCCC3c3ccc(F)cc3)nc2)n1 (configuration not stated) | 18.5%
O=C(O)CCNC(=O)Cc1csc(-c2cccc(Cl)c2)n1 | 25.1%
CN(C)C(=O)c1ccc2ccc(N3CCN(CC4CC4)CC3)n2c1 | 38.3%
O=C(NCc1cnc2n1CCN(Cc1nccs1)C2)c1ccno1 | 23.1%
CC(C)(C)C1SCC(=O)Nc2c1c(O)nn2C1CCCC1 (configuration not stated) | 48%
CC(C)NC(=O)c1cc2c(s1)CCN2c1ncccn1 | -21.3%
CS(=O)(=O)c1ccc2c(c1)N(C(=O)Cc1cccc(F)c1)CCC2 | 30.9%
O=C(NCCN1CCCCCC1)c1n[nH]c(=O)c2ccccc12 | 4.71%
Cc1nc(CNC(=O)N(CCCO)C2CCc3ccccc32)oc1C (configuration not stated) | 21.6%
Fc1ccc(-c2cnc(C3CCNCC3)cn2)cc1 | 37.85%
CCCc1nc(C)cc(N2CCC3(CCC(=O)N(CC(N)=O)C3)CC2)n1 | -42.1%
